According to PubChem BioAssay AID588855 (National Center for Advancing Translational Sciences (NCATS), 2011):
Out of some 410,000 compounds screened, about 5,000 (1.2%) were called active. Entries that show only a call come without a potency. Roughly 13% stayed inconclusive and do not appear here. The sample holds actives, similar compounds and a random draw of the others, so the mix is not that of the screen. Calls follow the shape of the dose curve; as a rule, active = well fitted inhibition curve with a large enough effect; inconclusive = small, poorly fitted or top-dose-only effect; inactive = no such curve, though single readings can be large or run the other way.

Experiment: qHTS for Inhibitors of TGF-b; also: nearly all actives have a fitted effect of over 65% in size
Settings: HepG2 CAGA-GFP TGF-b/SMAD3 reporter, GFP fluorescence, 18 h, TGF-beta stimulated, 500 pg/mL final; series mostly up to 46.1 µM
Summary of the method: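 Inhibition of TGF-beta-driven CAGA-GFP reporter expression in HEPG2 cells is measured by cellular GFP fluorescence after 18 h stimulation with 500 pg/mL recombinant TGF-beta in 1% FBS medium at 37 degrees C.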
Potency is read from the fitted curve at half-maximal effect.

| SMILES | Potency |
| --- | --- |
| CSc1ccc(CCNC(=O)c2cc(C)nc3c2c(C)nn3-c2cccc(F)c2)cc1 | inactive |
| c1ccc(CNCc2ccc(CNCc3ccccc3)cc2)cc1 | inactive |
| COc1ccccc1NC(=O)c1oc2ccccc2c1NC(=O)COc1ccccc1OC | inactive |
| Cc1ccc(C)n1NC(=O)c1ccc([N+](=O)[O-])cc1 | inactive |
| Cc1nc2nc(SCC(=O)NC3CCC(C)CC3)nn2c(C)c1Cc1ccccc1Cl (stereo not drawn) | inactive |
| Cc1cc(C)cc(NC(=O)CCCc2nc(-c3ccccc3Cl)no2)c1 | inactive |
| CSc1n[nH]c(-c2ccco2)n1 | inactive |
| CC(C)(C)c1ccc(C(=O)Nc2ccc3c(c2)CCCN3C(=O)c2cccs2)cc1 | inactive |
| Cc1ccc(S(=O)(=O)c2c(Nc3cccc(Cl)c3)sc(C(=O)c3ccc4c(c3)OCO4)c2N)cc1 | inactive |
| CN1C(=O)c2ccc(C(=O)Nc3ccc(Br)cn3)cc2C1=O | inactive |
| Cc1ccc(-c2noc(CSc3nnc(-c4ccncc4)n3-c3ccc(F)cc3)n2)cc1 | inactive |
| Cc1cc(C(=O)Nc2cccc(C(F)(F)F)c2)c2c(C)nn(-c3cccc(F)c3)c2n1 | 7.08 µM (active) |
| CCN(C(=O)Cn1cc(S(=O)(=O)N2CCN(c3ccccc3F)CC2)c2ccccc2c1=O)c1ccc(C)c(C)c1 | inactive |
| CN1c2ccc(C=O)c3c(C=O)ccc(c23)N(C)C1(C)C | 20 µM (active) |
| CCOC(=O)c1c(SCC(=O)Nc2cccc(C)c2C)nc(=O)[nH]c1C | inactive |
| O=C(CCn1ccc2cc(S(=O)(=O)N3CCCC3)ccc21)NCc1cccc(Cl)c1 | inactive |
| CC1CCN(c2nc3ccc(C(=O)N4CCN(c5ccccc5)CC4)cc3s2)CC1 | inactive |
| CCOc1ccc(CCN2C(=S)N([C@@H](CC(C)C)CN3CCC[C@@H]3CN3C(=S)NC[C@@H]3Cc3ccc(O)cc3)C[C@@H]2Cc2ccc(O)cc2)cc1 | 11.2 µM (active) |
| Cc1csc2nc(COC(=O)c3ccc(NC(=O)COc4ccccc4F)cc3)cc(=O)n12 | inactive |
| COc1cccc(CNC(=O)c2cccnc2Sc2ccc(Cl)cc2)c1 | inactive |
| COc1ccc(-c2nc(=N)sn2-c2ccccc2)cc1 | inactive |
| Cc1cccc(N2CCN(C(=O)Cn3ncc4c5ccccc5n(C)c4c3=O)CC2C)c1 (stereo not drawn) | inactive |
| O=C(CSc1nc(=O)[nH]c2c1CCCC2)Nc1cc(C(F)(F)F)ccc1Cl | inactive |
| Cc1nc(N=C(N)N)nc2c(C)cccc12 | 11.2 µM (active) |
| COc1ccc(CCNC(=O)CCCCn2c(=O)c3ccccc3n(Cc3ccccc3)c2=O)cc1OC | inactive |
| CCN(CC)/[N+]([O-])=N/OCOC(=O)Cc1c(C)n(C(=O)c2ccc(Cl)cc2)c2ccc(OC)cc12 | inactive |
| CCCC12CN3CC(CCC)(CN(C1)C3c1c[nH]c3ccc(OC)cc13)C2=O (stereo not drawn) | inactive |
| COc1ccc(N/C=C(\C2OC(=O)c3ccccc32)[N+](=O)[O-])cc1 (stereo not drawn) | inactive |
